Test results: PubChem BioAssay AID1159580 (chemical genetic matrix, 2015)
About 2,000 (36%) of roughly 5,500 compounds were called active. Not shown: some 18% with an inconclusive outcome. Rule as the data show it: active = normalized growth mostly below about 0.91 (no sharp cut-off); inconclusive = no clear call, values can overlap the other calls; inactive = mostly above about 0.92. This is one part of the list.

Assay: chemical genetic growth profiling, strain panel (AID 1159580);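 also: tested at 20 µM; growth read once vehicle control cultures reached saturation at 30 °C; 1 = growth at the plate median or of vehicle wells; lower values mean less growth of the strain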
Settings: growth OD

Measured: normalized growth

COc1cc(OC)c2c(c1Cl)OC1(C2=O)C(O)=CC(=O)CC1C (stereo unspecified)
inactive: S. cerevisiae deletion strains, locus YJR075W, strain HOC1, hits give low values 1.02 | S. cerevisiae deletion strains, locus YKL009W, strain mrt4, hits give low values 1.01 | S. cerevisiae deletion strains, locus YKL068W, hits give low values 0.991 | S. cerevisiae deletion strains, locus YKL085W, strain MDH1 (second series), hits give low values 1.01 | S. cerevisiae deletion strains, locus YKL085W, strain MDH1, hits give low values 1.01 | S. cerevisiae deletion strains, locus YKL160W, strain elf1, hits give low values 1.01 | S. cerevisiae deletion strains, locus YKR001C, strain vps1, hits give low values 1.03 | S. cerevisiae deletion strains, locus YKR026C, strain gcn3, hits give low values 1.01 | S. cerevisiae deletion strains, locus YKR091W, strain srl3, hits give low values 1.01 | S. cerevisiae deletion strains, locus YLL001W, strain dnm1, hits give low values 1 | S. cerevisiae deletion strains, locus YLL026W, hits give low values 1.01 | S. cerevisiae deletion strains, locus YLL041C, strain sdh2, hits give low values 1.01 | S. cerevisiae deletion strains, locus YLR027C, strain aat2, hits give low values 1.03 | S. cerevisiae deletion strains, locus YLR039C, strain RIC1, hits give low values 1.08 | S. cerevisiae deletion strains, locus YLR058C, strain SHM2, hits give low values 1.03 | S. cerevisiae deletion strains, locus YLR102C, strain apc9, hits give low values 0.991 | S. cerevisiae deletion strains, locus YLR113W, strain HOG1, hits give low values 1.04 | S. cerevisiae deletion strains, locus YLR221C, strain rsa3, hits give low values 1.02 | S. cerevisiae deletion strains, locus YLR258W, strain gsy2, hits give low values 1 | S. cerevisiae deletion strains, locus YLR262C, strain YPT6 (second series), hits give low values 1.02 | S. cerevisiae deletion strains, locus YLR262C, strain YPT6, hits give low values 1.06 | S. cerevisiae deletion strains, locus YLR268W, strain sec22, hits give low values 1.02 | S. cerevisiae deletion strains, locus YLR320W, strain mms22, hits give low values 1.02 | S. cerevisiae deletion strains, locus YLR342W, strain FKS1 (second series), hits give low values 1.06 | S. cerevisiae deletion strains, locus YLR342W, strain FKS1, hits give low values 1.01 | S. cerevisiae deletion strains, locus YLR357W, strain rsc2, hits give low values 1.02 | S. cerevisiae deletion strains, locus YLR370C, strain arc18, hits give low values 1.01 | S. cerevisiae deletion strains, locus YLR371W, strain rom2, hits give low values 1 | S. cerevisiae deletion strains, locus YLR384C, strain iki3, hits give low values 1.01 | S. cerevisiae deletion strains, locus YLR418C, strain cdc73, hits give low values 0.992 | S. cerevisiae deletion strains, locus YML016C, strain PPZ1, hits give low values 1.03 | S. cerevisiae deletion strains, locus YML032C, strain rad52, hits give low values 1 | S. cerevisiae deletion strains, locus YML120C, strain ndi1, hits give low values 1.01 | S. cerevisiae deletion strains, locus YML124C, strain tub3, hits give low values 0.991 | S. cerevisiae deletion strains, locus YMR058W, strain fet3, hits give low values 1.01 | S. cerevisiae deletion strains, locus YMR078C, strain ctf18, hits give low values 0.98 | S. cerevisiae deletion strains, locus YMR125W, strain sto1, hits give low values 1.01 | S. cerevisiae deletion strains, locus YMR129W, hits give low values 1.01 | S. cerevisiae deletion strains, locus YMR205C, strain PFK2, hits give low values 1.02 | S. cerevisiae deletion strains, locus YMR223W, strain ubp8, hits give low values 1.01 | S. cerevisiae deletion strains, locus YMR231W, strain pep5, hits give low values 0.995 | S. cerevisiae deletion strains, locus YMR307W, strain GAS1, hits give low values 1.04 | S. cerevisiae deletion strains, locus YNL067W, strain RPL9B, hits give low values 1.01 | S. cerevisiae deletion strains, locus YNL071W, strain lat1, hits give low values 1.01 | S. cerevisiae deletion strains, locus YNL128W, strain TEP1, hits give low values 1.03 | S. cerevisiae deletion strains, locus YNL183C, strain NPR1, hits give low values 0.932 | S. cerevisiae deletion strains, locus YNL209W, strain ssb2, hits give low values 1.03 | S. cerevisiae deletion strains, locus YNL233W, strain BNI4, hits give low values 1.02 | S. cerevisiae deletion strains, locus YNL248C, strain rpa49, hits give low values 1.01 | S. cerevisiae deletion strains, locus YNL250W, strain rad50, hits give low values 0.992 | S. cerevisiae deletion strains, locus YNL271C, strain bni1, hits give low values 0.984 | S. cerevisiae deletion strains, locus YNL298W, strain CLA4, hits give low values 1.01 | S. cerevisiae deletion strains, locus YNL307C, strain MCK1, hits give low values 0.993 | S. cerevisiae deletion strains, locus YNL322C, strain KRE1 (second series), hits give low values 1.01 | S. cerevisiae deletion strains, locus YNL322C, strain KRE1, hits give low values 1.02 | S. cerevisiae deletion strains, locus YNR049C, strain mso1, hits give low values 1 | S. cerevisiae deletion strains, locus YNR052C, strain pop2, hits give low values 0.969 | S. cerevisiae deletion strains, locus YOL006C, strain TOP1, hits give low values 1.2 | S. cerevisiae deletion strains, locus YOL012C, strain htz1 1.12 | S. cerevisiae deletion strains, locus YOL147C, strain pex11, hits give low values 1 | S. cerevisiae deletion strains, locus YOR001W, strain rrp6, hits give low values 1.01 | S. cerevisiae deletion strains, locus YOR061W, strain CKA2, hits give low values 1.04 | S. cerevisiae deletion strains, locus YOR069W, strain VPS5, hits give low values 1.02 | S. cerevisiae deletion strains, locus YOR070C, strain gyp1, hits give low values 1.02 | S. cerevisiae deletion strains, locus YOR080W, strain dia2, hits give low values 1.01 | S. cerevisiae deletion strains, locus YOR083W, strain WHI5, hits give low values 1.01 | S. cerevisiae deletion strains, locus YOR106W, strain vam3, hits give low values 1.02 | S. cerevisiae deletion strains, locus YOR136W, strain idh2, hits give low values 1 | S. cerevisiae deletion strains, locus YOR144C, strain elg1, hits give low values 0.996 | S. cerevisiae deletion strains, locus YOR184W, strain ser1, hits give low values 1.04 | S. cerevisiae deletion strains, locus YOR231W, strain MKK1, hits give low values 0.978 | S. cerevisiae deletion strains, locus YOR265W, strain rbl2, hits give low values 1 | S. cerevisiae deletion strains, locus YOR270C, strain vph1, hits give low values 1.05 | S. cerevisiae deletion strains, locus YOR290C, strain snf2, hits give low values 1.02 | S. cerevisiae deletion strains, locus YOR316C, strain cot1, hits give low values 0.992 | S. cerevisiae deletion strains, locus YPL051W, strain arl3, hits give low values 0.999 | S. cerevisiae deletion strains, locus YPL078C, strain atp4, hits give low values 1.01 | S. cerevisiae deletion strains, locus YPL106C, strain sse1, hits give low values 1 | S. cerevisiae deletion strains, locus YPL240C, strain hsp82, hits give low values 1 | S. cerevisiae deletion strains, locus YPL256C, strain CLN2, hits give low values 0.979 | S. cerevisiae deletion strains, locus YPR119W, strain clb2, hits give low values 0.986 | S. cerevisiae deletion strains, locus YPR141C, strain kar3, hits give low values 0.988 | S. cerevisiae deletion strains, locus YPR163C, strain tif3, hits give low values 0.995 | S. cerevisiae deletion strains, locus YPR167C, strain met16, hits give low values 0.997 | S. cerevisiae deletion strains, strain wtn01, hits give low values 1.04 | S. cerevisiae strains, strain wild type, hits give low values 1.04
